JMJD2A Tudor inh = inhibitors of human JMJD2A Tudor domain | O75164 | AlphaScreen JMJD2A-Tudor / H3K4me3 peptide binding | Potency, µM (titrated, usually from 114 µM), inactives show at the highest dose activity change, negative = inhibition, usual class: inhibitors | hit rate 4.4% among 390,000 | AID 504339; further: on the % scale 0 is the no-effect control and ±100 the full control effect; nearly all actives have a fitted effect of over 50% in size
BAZ2B inh = blocks human BAZ2B; AlphaScreen BAZ2B-H3K14Ac peptide displacement; AID 504333; Potency, µM (highest dose often 114 µM), without a hit: at the top dose activity change, negative = inhibition, hits mostly inhibitors; Q9UIF8; hit rate 4.4% among 360,000; further: on the % scale 0 is the no-effect control and ±100 the full control effect; nearly all actives have a fitted effect of over 60% in size
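Multi-concentration screen (max 110 uM) measuring displacement of acetylated histone H3 peptide from BAZ2B by AlphaScreen, using 50 nM protein, 50 nM peptide and 10 ug/mL streptavidin donor plus Ni-chelate acceptor beads.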
VDR inhibitor = vitamin D3 receptor (human) inhibition. VDR-SRC2-3 peptide fluorescence polarization, 2 h. Potency, µM, for the others: max response, negative = inhibition, actives largely listed as inhibitors. hit rate 0.93% among 400,000. AID 504847; further: on the % scale 0 is the no-effect control and ±100 the full control effect
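Inhibition of the VDR/SRC2-3 peptide interaction is quantified by fluorescence polarization. Compounds (23 nl, pintool) incubate with the reagents for 2 hours at ambient room temperature.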
HP1b chromo inh = inhibitors of HP1-beta chromodomain binding to methylated histone tails | AlphaScreen HP1-beta / biotin-H3K9me3 peptide binding | hit rate 0.56% among 390,000 | Potency, µM (doses to about 114 µM), for inactives: at the top dose activity change, negative = inhibition, most hits filed as inhibitors | P83916; further: nearly all actives have a fitted effect of over 70% in size
Target sequence (P83916 whole entry, looked up): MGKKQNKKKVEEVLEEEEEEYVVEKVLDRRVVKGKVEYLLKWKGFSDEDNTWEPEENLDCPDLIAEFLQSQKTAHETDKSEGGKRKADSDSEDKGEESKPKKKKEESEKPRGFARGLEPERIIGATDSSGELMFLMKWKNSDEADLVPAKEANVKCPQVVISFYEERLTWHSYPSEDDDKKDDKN
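HP1-beta protein (50 nM final) preincubated 30 min at room temperature with biotinylated H3(1-18)K9me3 peptide (50 nM) in PBS pH 7.4, 0.01% Tween-20, then compound added for 30 min. AlphaScreen streptavidin donor/nickel chelate acceptor beads (10 ug/mL final), 30 min dark, luminescence read.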
PLK1 PBD inh = inhibitors of human PLK1 polo-box domain binding. P53350. Plk1 PBD binding of FITC phosphopeptide, fluorescence polarization. Potency, µM, for the others: max response, negative = inhibition, actives largely listed as inhibitors. hit rate 2.8% among 360,000; further: series mostly up to about 57 µM; on the % scale 0 is the no-effect control and ±100 the full control effect; nearly all actives have a fitted effect of over 65% in size
G9a block = G9a (human) methyltransferase inhibition | Q96KQ7 | G9a H3K9 monomethylation, AlphaScreen, 2 h | Potency, µM (doses to about 102 µM), without a hit: at the highest dose activity, negative = inhibition, most hits filed as inhibitors | hit rate 8.8% among 350,000; further: on the % scale 0 is the no-effect control and ±100 the full control effect; nearly all actives have a fitted effect of over 75% in size
Target sequence (Q96KQ7 913-1193 limits assumed): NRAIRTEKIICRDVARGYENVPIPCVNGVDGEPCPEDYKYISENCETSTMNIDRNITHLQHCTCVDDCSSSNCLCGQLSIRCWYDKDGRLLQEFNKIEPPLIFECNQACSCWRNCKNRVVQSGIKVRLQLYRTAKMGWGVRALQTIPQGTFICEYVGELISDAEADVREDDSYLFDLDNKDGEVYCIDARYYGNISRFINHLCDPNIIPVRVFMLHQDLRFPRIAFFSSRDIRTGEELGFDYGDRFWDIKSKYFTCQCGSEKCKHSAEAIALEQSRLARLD
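AlphaScreen read-out: biotin-H3K9 peptide (500 nM) methylation by 20 nM enzyme with 20 uM SAM, 2 h at room temperature after 15 min compound preincubation; anti-monomethyl H3K9 antibody plus donor/acceptor beads, 10 min dark.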
Starred values were filed as active, the others as inactive; ? = inconclusive; / = no result shown; ! = not active in a repeat; [ ] = dose if it differs, or a comment. In the library only some 11% were active in any assay of this set; here they are far more common. The call rests on the fitted dose curve; in most records, active means well fitted curve in the direction sought with a large enough effect; inconclusive means small, poorly fitted or top-dose-only effect, or another doubt; inactive means no such curve, though single readings can be large; an effect the other way counts as inactive or inconclusive. Potency means the concentration at half of the fitted maximal effect.

SMILES | JMJD2A Tudor inh | BAZ2B inh | VDR inhibitor | HP1b chromo inh | PLK1 PBD inh | G9a block
CSCCOC(=O)COc1ccc(/C=N/NC(=O)c2nn(C)cc2Cl)cc1 | -1% | -5% | 9% | 26% | 0% | 40µM*
COc1ccccc1CNS(=O)(=O)c1ccc(-c2cnc(C3CC3)o2)cc1 | -36% | 89µM*! | -9% | 2%[57 µM] | -10% | 7%[59 µM]
CN(C)c1ccc(C(C(=O)NC2CCCCC2)N(Cc2ccco2)C(=O)c2snc(C(N)=O)c2N)cc1 (stereo not drawn) | ? | 40µM* | -14% | ? | -10% | ?
O=c1ccc(/C=C/c2ccccc2)nn1Cc1ccc(F)cc1 | 97% | 52% | -15% | 169% | -2% | 86%
Cc1ccccc1SCC(=O)OCC(=O)NCCNC(=O)COC(=O)CSc1ccccc1C | -9% | -13% | -10% | 37% | 3% | 50µM*
COc1cccc(C(=O)NNC(=O)Cc2ccc(Cl)cc2)c1 | 3% | -6% | 6% | 46% | 1% | 24%[59 µM]
COC(=O)c1ccc(C(=S)N2CCOCC2)cc1 | -14% | 0% | -1% | ? | 12µM* | ?
COc1ccc(Cl)cc1-c1cc(C(=O)NCc2ccc(F)cc2)[nH]n1 | / | / | / | / | 0% | /
CCCCCSc1nc2c(c(=O)[nH]c(=O)n2C)n1C | -25% | -4% | -9% | 21% | -3% | 2%
O=c1c2ccc(Cl)cc2[nH]c(=S)n1CCCN1CCOCC1 | ? | -30% | -13% | 15% | -20% | 45µM*
COc1ccccc1C(=O)NC(=S)Nc1ccc(N2CCOCC2)c(Cl)c1 | -36% | -33% | -5% | -11% | ? | 8.9µM*
CCCc1nc2sc3c(N4CCC(C)CC4)ncnc3c2c2c1CCCC2 | 11% | -1% | -2% | 45% | / | 6%[59 µM]
CCOC(=O)CC(NC(=O)c1cc2c(=O)n3cccc(C)c3nc2s1)c1ccc(OCC)c(OC)c1 (stereo not drawn) | 4% | 52% | 3% | 76% | / | 62%[59 µM]
O=C1CN(S(=O)(=O)c2ccccc2)CCN1 | -1% | / | 0% | 29% | -2% | /
CC1CCCCC1NC(=O)COc1ncnc2sccc12 (stereo not drawn) | -13% | 11% | 0% | 34% | -8% | -12%[59 µM]
CC1(C)CC(=O)c2c(O)cc(OCC(=O)N3CCN(c4ccccc4)CC3)cc2O1 | -35% | ? | -4% | 2% | -14% | -27%
O=C(CN1CCN(c2cccc(Cl)c2)CC1)Nc1nccs1 | -6% | ? | 28% | 23% | -1% | 40µM*
Cc1nnc(NC(=O)C2COc3ccccc3O2)s1 (stereo not drawn) | -21%[57.1 µM] | -1% | -14% | -4% | 21µM* | 20%
CCOC(=O)c1c(NC(=S)Nc2ccc(OC)cc2)sc2c1CCC2 | -9% | ? | -21% | ? | ? | -48%[59 µM]
COC(=O)c1ccc(Oc2coc3cc(OCc4ccc([N+](=O)[O-])cc4)ccc3c2=O)cc1 | -26% | -23% | -2% | 9% | -9% | 56µM*
Cc1ccc2nc(-c3cccc(S(=O)(=O)N4CC(C)OC(C)C4)c3)cn2c1 (stereo not drawn) | ? | -37% | -29% | 16% | 19µM* | -13%
O=C(NCCS(=O)(=O)c1ccc(Br)cc1)c1ccc(F)cc1 | 4% | 3% | 4% | 34% | 4% | /
COc1ccc(CC(=O)Oc2ccc(C)cc2Br)cc1OC | 22% | 50µM* | 12% | ? | -2% | -23%
CCn1cc(/C=C(\NC(=O)c2ccccc2OC)C(=O)NCCN2CCOCC2)c2ccccc21 | / | / | / | / | -3% | /
CCOc1ccccc1C=Nc1ccccc1C(=O)Nc1ccccc1 | -3% | -4% | 25µM* | 29% | -6% | 29%[59 µM]
Cc1ccc(NC(=O)CSc2nc3nccnc3c(=O)n2CCc2c[nH]c3ccccc23)c(C)c1 | 6% | -16% | 1% | 38% | / | 2%[59 µM]
